The target in test [1] is Luciferin 4-monooxygenase (Photinus pyralis) (UniProt P08659). The test can be described thus: qHTS assay to identify small molecule inhibitors of firefly luciferase (AID 1224835). Note: nearly all actives have a fitted effect of over 25% in size. Note: potency is the fitted concentration of half-maximal effect. In short, it runs like this: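 Inhibition of purified Photinus luciferase is measured by luminescence. Substrate levels (D-luciferin, ATP) sit at their KM values. Each compound is tested in a concentration series.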
Chain of Luciferin 4-monooxygenase (Photinus pyralis) (P08659 whole entry, looked up): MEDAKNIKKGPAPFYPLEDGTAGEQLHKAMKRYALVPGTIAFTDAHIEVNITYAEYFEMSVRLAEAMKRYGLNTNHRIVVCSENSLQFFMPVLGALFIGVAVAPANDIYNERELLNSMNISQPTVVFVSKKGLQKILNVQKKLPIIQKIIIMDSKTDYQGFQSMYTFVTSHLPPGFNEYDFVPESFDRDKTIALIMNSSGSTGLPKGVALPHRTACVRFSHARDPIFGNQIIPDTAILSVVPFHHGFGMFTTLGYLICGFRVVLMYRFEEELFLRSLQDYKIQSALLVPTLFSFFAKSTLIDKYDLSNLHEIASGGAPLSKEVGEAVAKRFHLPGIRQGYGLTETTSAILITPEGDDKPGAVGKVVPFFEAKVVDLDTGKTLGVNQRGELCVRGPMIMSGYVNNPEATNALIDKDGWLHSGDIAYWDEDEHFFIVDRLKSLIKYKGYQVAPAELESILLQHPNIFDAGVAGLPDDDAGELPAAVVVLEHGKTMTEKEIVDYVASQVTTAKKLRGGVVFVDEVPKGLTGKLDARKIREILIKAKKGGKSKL
(In qHTS, concentration-response curves come from the screen itself.)

Test [2] can be described thus: qHTS assay to identify small molecule agonists of the constitutive androstane receptor (CAR) signaling pathway - cell viability counter screen (AID 1224836). Note: series mostly up to about 92 µM; nearly all actives have a fitted effect of over 45% in size. The gist of the method:
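Counter screen multiplexed with the CAR reporter readout: HepG2 cells co-transfected with hCAR and the CYP2B6-2.2kb construct receive a 15-concentration compound series and 0.75 uM PK11195 (final), then CellTiter-Fluor fluorescence is read after 23 h.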

A short description of test [3]: qHTS assay to identify small molecule antagonists of the constitutive androstane receptor (CAR) signaling pathway - cell viability counter screen (AID 1224837). Note: series mostly up to about 92 µM; nearly all actives have a fitted effect of over 45% in size. The gist of the method:
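Cytotoxicity counter-screen: CellTiter-Fluor fluorescence after 23 h compound exposure (15-point qHTS) in double-stable HepG2-CYP2B6-hCAR cells, with 50 nM CITCO added.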

In test [4] the target is Nuclear receptor subfamily 1 group I member 3 (Homo sapiens) (UniProt Q14994). The test can be described thus: qHTS assay to identify small molecule antagonists of the constitutive androstane receptor (CAR) signaling pathway (AID 1224838).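 Note: HepG2 cells stably expressing hCAR with CYP2B6 luciferase reporter stimulated by CITCO; nearly all actives have a fitted effect of over 40% in size.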 Note: potency is the fitted concentration of half-maximal effect. In short, it runs like this:
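Antagonism measured as luciferase signal (ONE-Glo, 30 min, room temperature) in CAR-stimulated cells: HepG2-CYP2B6-hCAR double-stable line exposed 24 hr at 37 C to compound in a 15-point series plus 50 nM CITCO.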

Test [5] has the same target. The test is described as follows: qHTS assay to identify small molecule agonists of the constitutive androstane receptor (CAR) signaling pathway (AID 1224839). Note: series mostly up to about 92 µM; nearly all actives have a fitted effect of over 15% in size. The gist of the method: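 A 15-concentration quantitative screen uses HepG2 cells co-transfected stably with human CAR and CYP2B6-2.2kb reporter. Treatment lasts 24 h with 0.75 uM PK11195 final present; ONE-Glo luminescence is the signal.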

Test [6] is described as follows: qHTS assay to identify small molecule antagonists of the estrogen related receptor signaling pathway with the pleiotropic PPARgamma coactivator (PGC) from Tox21 10K library - cell viability counter screen (AID 1224840; active = well fitted cell-killing curve with a large enough effect in the repeat runs, not every such curve was filed as active; note: nearly all actives have a fitted effect of over 40% in size). The gist of the method:
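Counter-screen for cytotoxicity: after 17.5 h compound exposure at 37 C, CellTiter-Fluor reagent added to PGC/ERR cells for 30 min and fluorescence read. Cells were seeded at 2,000 per well 6 h before dosing.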

For test [7], the target named is Thyrotropin receptor (Homo sapiens) (UniProt P16473). The test can be described thus: qHTS assay to identify small molecule agonists of the thyroid stimulating hormone receptor (TSHR) signaling pathway (AID 1224843; calls by dose curve; note: nearly all actives have a fitted effect of over 45% in size). The gist of the method: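 Agonist activity read as cAMP rise via d2/cryptate HTRF competition, 1 h room-temperature detection, in HEK293 cells expressing TSHR. Fifteen-point titrations, each run in triplicate, with a 30 min room-temperature incubation beforehand.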
Chain of Thyrotropin receptor (Homo sapiens) (P16473 whole entry, looked up): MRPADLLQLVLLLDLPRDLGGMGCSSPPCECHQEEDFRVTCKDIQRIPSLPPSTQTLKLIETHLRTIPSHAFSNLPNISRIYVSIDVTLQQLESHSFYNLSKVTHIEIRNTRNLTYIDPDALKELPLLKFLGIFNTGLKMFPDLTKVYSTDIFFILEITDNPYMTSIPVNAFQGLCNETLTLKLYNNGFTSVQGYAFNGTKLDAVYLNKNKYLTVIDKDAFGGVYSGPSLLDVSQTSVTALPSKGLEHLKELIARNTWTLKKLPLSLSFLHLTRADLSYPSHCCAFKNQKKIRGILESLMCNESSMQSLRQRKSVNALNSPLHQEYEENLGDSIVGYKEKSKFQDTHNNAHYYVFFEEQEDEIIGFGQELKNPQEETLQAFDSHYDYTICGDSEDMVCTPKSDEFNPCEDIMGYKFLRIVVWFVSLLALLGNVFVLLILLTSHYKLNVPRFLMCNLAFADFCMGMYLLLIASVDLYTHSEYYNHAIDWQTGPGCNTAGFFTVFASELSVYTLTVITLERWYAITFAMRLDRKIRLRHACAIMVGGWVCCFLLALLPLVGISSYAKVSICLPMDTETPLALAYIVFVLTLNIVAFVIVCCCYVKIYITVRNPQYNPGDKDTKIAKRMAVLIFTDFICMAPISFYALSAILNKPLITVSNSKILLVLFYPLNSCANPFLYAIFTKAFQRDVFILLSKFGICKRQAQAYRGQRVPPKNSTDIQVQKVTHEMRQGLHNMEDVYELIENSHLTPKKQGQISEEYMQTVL

Test [8] is described as follows: qHTS assay to identify small molecule agonists of the hypoxia (HIF-1) signaling pathway - cell viability counter screen (AID 1224844; calls by dose curve; note: nearly all actives have a fitted effect of over 50% in size). The gist of the method:
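Cytotoxicity measured by CellTiter-Glo ATP luminescence in the wells also read for beta-lactamase signal. Cells were HRE-bla ME-180 (2,000/well, 0.5% dialyzed FBS), exposed to compounds for 17 h at 37C.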

Test [9] can be described thus: qHTS assay to identify small molecule agonists of H2AX (AID 1224845; active = well fitted activation curve with a large enough effect in the signal ratio in the repeat runs, not every such curve was filed as active; the % refers to the signal ratio). The gist of the method: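 Phospho-H2AX Ser139 measured by HTRF (ex 320 nm; em 665 and 620 nm) after 24 hr antibody incubation. Compounds, 15 concentrations, 0.76% DMSO, were applied to CHO-K1 cells for 3hr at 37C before lysis.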
A short description of test [10]: qHTS assay to identify small molecule agonists of the hypoxia (HIF-1) signaling pathway (AID 1224846; active = well fitted activation curve with a large enough effect in the signal ratio in the repeat runs, not every such curve was filed as active; the % refers to the signal ratio). The gist of the method: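 Compounds added to ME-180 cells carrying hypoxia-response-element beta-lactamase reporter (0.5% dialyzed FBS, 5 h preplating), 17 h at 37C; agonist activity detected by CCF4-AM B/G FRET read-out.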
A short description of test [11]: qHTS RealTime-Glo MT Cell Viability Assay in HepG2 cells - 24 hour (AID 1224867). Note: nearly all actives have a fitted effect of over 50% in size. In short, it runs like this:
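Real-time, nonlytic viability: 600 HepG2 cells/well mixed with NanoLuc enzyme plus prosubstrate; 5 h settle, compound (DMSO) added by pintool; luminescence monitored over 40 h at 37 C.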

Test [12] in a line: qHTS RealTime-Glo MT Cell Viability Assay in HEK293 cells - 32 hour (AID 1224868). Note: top concentration of the series differs between compounds; nearly all actives have a fitted effect of over 50% in size. The gist of the method: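 Cells + reagent dispensed (600 cells/well, HEK293) → 5 h at 37 C/5% CO2 → 23 nL compound in DMSO pinned → 40 h at 37 C → luminescence read at 0, 8, 16, 24, 32, 40 h.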
The nature of test [13]: A CellTox Green Cytotoxicity Assay to monitor cytotoxicity in HEK293 cells - 0 hour (AID 1224869). Note: nearly all actives have a fitted effect of over 50% in size. The gist of the method:
(§1)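 Fluorescence from a DNA-binding dye excluded by viable cells was measured repeatedly in the same HEK293 wells (600 cells/well) during continuous compound exposure at 37 C. Each assay gives one read point: 0, 8, 16, 24, 32 or 40 h.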

Test [14] can be described thus: qHTS RealTime-Glo MT Cell Viability Assay in HepG2 cells - 40 hour (AID 1224870). Note: nearly all actives have a fitted effect of over 50% in size. In short, it runs like this:
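Real-time viability: cells seeded at 600 per well together with NanoLuc and cell-permeant prosubstrate, compounds added after 5 h incubation. Luminescence tracked at 0, 8, 16, 24, 32 and 40 h of exposure.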

Test [15] is described as follows: A CellTox Green Cytotoxicity Assay to monitor cytotoxicity in HEK293 cells - 40 hour (AID 1224871). Note: nearly all actives have a fitted effect of over 45% in size. In short, it runs like this:
as §1

A short description of test [16]: qHTS assay to identify small molecule agonists of H2AX - cell viability counter screen (AID 1224847; calls by dose curve; note: top concentration of the series differs between compounds; nearly all actives have a fitted effect of over 30% in size). The gist of the method: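 We seed wild-type CHO-K1 cells overnight, treat them for 3 hr at 37C with compounds in 15-concentration series, and quantify remaining viability by CellTiter-Glo luminescence.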

Values without a mark were called inactive. Inconclusive results are not listed. Calls of active or inactive are those of the source. Unless noted, calls come from the whole dose curve; as a rule, active = well fitted curve in the direction sought with a large enough effect in the repeat runs; inconclusive = weak or mixed curves; inactive = no such curve, though single readings can be large; an effect the other way counts as inactive or inconclusive.

Chain of Nuclear receptor subfamily 1 group I member 3 (Homo sapiens) (Q14994 whole entry, looked up): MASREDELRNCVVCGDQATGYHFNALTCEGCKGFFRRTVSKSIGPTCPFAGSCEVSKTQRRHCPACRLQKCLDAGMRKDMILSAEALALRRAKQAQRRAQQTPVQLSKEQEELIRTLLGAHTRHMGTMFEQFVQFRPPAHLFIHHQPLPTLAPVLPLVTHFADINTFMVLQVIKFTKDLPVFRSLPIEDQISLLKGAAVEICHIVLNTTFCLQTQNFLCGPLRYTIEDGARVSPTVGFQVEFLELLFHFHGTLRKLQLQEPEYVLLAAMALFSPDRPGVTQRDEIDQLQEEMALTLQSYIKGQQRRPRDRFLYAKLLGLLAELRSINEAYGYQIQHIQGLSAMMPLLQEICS

For `OCCC(O)CO` (configuration not stated), the Potency entry in test [1], in [2], in test [3], in [4], in test [5] and in test [6] was “inactive” in each case. Besides, the Potency entry in test [7], in test [8], in [9], in test [11], in test [12] and in test [13] was “inactive” each time. The Potency entry in test [14] and in test [15] was “inactive” throughout. The call in test [10] was inactive.
For `CCc1cccc(C)c1`, the Potency result in [1], in test [2], in [3], in [4], in test [5] and in test [6] was “inactive” in each case. Besides, the Potency entry in [7], in [8], in test [9], in test [16], in test [11] and in test [12] was “inactive” each time. Also, the Potency entry in test [14] and in test [15] was “inactive” throughout. Moreover, the call in test [10] was inactive.
In the case of `CC1CNCC(C)O1` (configuration not stated), the Potency entry in test [1], in test [2], in test [3], in test [4], in [5] and in test [6] was “inactive” throughout. Moreover, the Potency result in test [7], in test [8], in [9], in test [16], in test [11] and in test [12] was “inactive” throughout. Also, the Potency entry in test [13], in test [14] and in test [15] was “inactive” each time. For the same compound, the result in test [10] was inactive.
Regarding `COC(=O)CC#N`, the Potency result in [1], in test [2], in [3], in [4], in test [5] and in test [6] was “inactive” each time. Moreover, the Potency result in test [7], in test [8], in test [9], in [11], in [12] and in [13] was “inactive” throughout. Further, the Potency result in [14] and in test [15] was “inactive” each time. In addition, in test [10], the compound was called inactive.
Consider `C=CC(C)C#N` (configuration not stated), for which the Potency entry in [1], in test [2], in test [3], in test [4], in test [5] and in test [6] was “inactive” in each case. Besides, the Potency result in test [8], in test [9], in test [16], in test [11], in [12] and in [13] was “inactive” in each case. The Potency entry in test [14] is “inactive”. In addition, the compound was called inactive in test [10].
Take `COc1ccc(C#N)cc1`: the Potency entry in test [1], in [2], in test [3], in test [4], in [5] and in test [6] was “inactive” in each case. The Potency entry in test [8], in test [9], in test [16], in test [11], in test [12] and in [13] was “inactive” throughout. Further, the Potency result in test [15] is “inactive”. In [10], the result was inactive.
`CC(C)(C)c1cc(CCC(=O)NCCCCCCNC(=O)CCc2cc(C(C)(C)C)c(O)c(C(C)(C)C)c2)cc(C(C)(C)C)c1O`: the Potency result in [1], in test [2], in [3], in test [5], in [6] and in test [7] was “inactive” in each case. For the same compound, the Potency entry in [8], in test [9], in test [16], in test [13] and in test [14] was “inactive” throughout. For the same compound, in [4], the Potency is 1.93 µM (active). Besides, the compound was called inactive in test [10].
Regarding `CCOC(=O)COc1ccc(C)cc1`, the Potency in [1] was 63.3 µM (active). For the same compound, the Potency result in [2], in test [3], in [4], in test [5], in test [6] and in [7] was “inactive” each time. The Potency entry in [8], in test [9], in test [16], in [11], in test [12] and in [13] was “inactive” in each case. The Potency entry in [15] was “inactive”. The compound was called inactive in test [10].
As to `Cc1cccc(C)n1`, the Potency result in test [1], in test [2], in [3], in test [4], in [5] and in test [6] was “inactive” in each case. In addition, the Potency entry in test [7], in test [8], in [9], in test [11], in test [12] and in test [13] was “inactive” throughout. The Potency result in test [14] and in test [15] was “inactive” in each case. The outcome in [10] was inactive.

The values above are taken from PubChem BioAssay (Tox21).
